{
  "source": "the supplement of paper PMC12632987",
  "binders": {"B1": {"name": "traf2_out_11_155_731 (protein)", "chain": "EKKEKARREIVDFAIEQGDELEAFVEALIKEVEKEDPELAKELRAVFEEHRKYSARSAALAAIDVLRKHGYEERAEELEKKIEEANKKASEFIKKIEEEL"}, "B2": {"name": "traf2_out_20_38_2042 (protein)", "chain": "EEEEKEEEQIELDVEIANEALDEVEERFAKWRAEGLSLEEIAERVKEEIRKAFKEAGLEEKLPEYLEQIDLVRDSPDAERLLERILARALALVRRKKREK"}, "B3": {"name": "traf2_out_20_38_2026 (protein)", "chain": "SMEEEEEKKLEELIKVAQEAYDEAEKKIEELKKEGKSIEEIAEIAKEEIERILSEEGLEEEKEELIEEVDLVLDSPDAERLIARILARAVALAHQKRLEK"}, "B4": {"name": "traf2_out_20_38_2028 (protein)", "chain": "SEEEEEKKRLEELIKVANEAYDKAEKKIAKLKAEGKTIEEIAEEAKEEVERILSEVGLEEEREELIEDIDRVLDSPDAERLIARILARAVALAYQKELQK"}, "B5": {"name": "traf2_out_5_189_2315 (protein)", "chain": "SAREEEQKALNEKAKEIGKEVTKLINEMKKEGKSWEEIAEKMLEKMKTLPVDDAALYSGIFYSIMLGEAIANNDEKLKEIAEKFREKAKELIKEKEKKEA"}, "B6": {"name": "traf2_out_17_162_1608 (protein)", "chain": "MELEEKLKKLKELLEELEKKLKRLEEKLKNIEKLSKEELSDLLVEASEARRKALEALEEIKKLKEKLDKEEYEKLSKRFEEIAEKFQRIANKFYKELEKK"}, "B7": {"name": "traf2_out_3_89_2292 (protein)", "chain": "SEERERKIRLARERAERYARGFEKSARRVAKEMLKEGYSLETLRGVLEAARTALVEVFREELRELGLSEEDIRELVEELERRLREIVEKVLEEAEKKRKE"}, "B8": {"name": "traf2_out_20_3_2164 (protein)", "chain": "SELEKKLEEELERALKLLKKAAELSDEETKKKLKELIERLKESRSLSPSDRLVVVSEVRREVLLLAQKAKAEGKEELAKLLEEAAEELNRAMQLLYEIIE"}, "B9": {"name": "traf2_out_13_95_1191 (protein)", "chain": "EEEKRKKYAERTNAIADELLDHADAKIAELEAATGDPELGAELRRVLDRGGVSALIHRIRELAKEDPAYREAYEAAAAELEAKRREAGRRVAEAEKEIEA"}, "B10": {"name": "traf2_out_17_162_1521 (protein)", "chain": "SPLEAELKALEAELEALKKKLEELKKKLENLDKMSKEELTDLLVEASEARRKALELAERLKRLKPLIGEERAGALIAEAEAIAEELQKIANKIYKKLEEK"}, "B11": {"name": "traf2_out_17_162_1578 (protein)", "chain": "EELKKELEELKKKLEELKKKLKEFEKKLPELPKMSYEELTDLLVEVSELKREARELAEKLEELGKKLGEEEIKKLVEEAKEIAEKLQKIANKIYKEIEKK"}, "B12": {"name": "traf2_out_20_3_2068 (protein)", "chain": "EELEKELEEALEKALALLKKAAALADPETAAELDALIKELKASKELSVSDRLVAVSAVRRRVLRLAEEAEAAGDAELAAVLNKAADALNRAAQLLYQILQ"}, "B13": {"name": "traf2_out_15_48_1358 (protein)", "chain": "STEALRETARKVADLIDATLDEVAKELKALLPKAKPEVKPILEEAIRVASTHRSINDTIALLEEAIKKSDPELAKELQELRDRLLATQKEASKLINETEK"}, "B14": {"name": "traf2_out_17_162_1493 (protein)", "chain": "SELEEKKKKLEKELKELKKKLKELEKKLENIEKLSKEELTDLLVEASELKRKARQLAEEYKKLLKKTGDKELEKLIKEAEELAERAQKIANKIYKEIEKK"}, "B15": {"name": "traf2_out_20_3_2136 (protein)", "chain": "SELEEELKKELEKAKKLLEKAAALADKETAAKLKALIKRLEASEELSPEDRLVEFSEIRREVLELALAAEAAGKAELAKLLNEAADALNKAMNLLMKIIE"}, "B16": {"name": "traf2_out_8_15_2548 (protein)", "chain": "SIKEAAEKDIARLKALSDGDKESLINTLLGMAKGELRLAKIYKEEGRKEEALRTLEYARIYAEAALELAKEIGSPRLEEIKKEVEELEKEIEELRKEIEA"}, "B17": {"name": "traf2_out_20_3_2212 (protein)", "chain": "EELRKKVEEELEKIRELLEKAKPRLPEEDYARLKELLERAEEALKEDPSDALVELSELKALLLRLSQEARAAGDEELAALLDEAADAANKAANLVYKILE"}, "B18": {"name": "traf2_out_20_38_2001 (protein)", "chain": "SAEEEEEEKLKKIIDVANEAYDEASKEIEELKAAGKSVEEIAEIVRAKVRELLTAAGLEEELEELLADIDRALSSPNALRLFARIRARAVALVKQKELNE"}, "B19": {"name": "traf2_out_1_27_1004 (protein)", "chain": "STEEERELLRRANREIGRASPEERVEVIVRALEEALARGLESPEHIAVVLILSLGEEEERRRAIEAAEEVLRAAGVSEEAIERMRRRVESGWARLDKLLA"}},
  "note": "In all, about 1,800 sequences were measured (“median log2 fold change of GCK-ALFA target abundance (FLAG IP / Myc IP barcode read proportion)”: median about 0.14, lowest 2% from about -0.84 on). The full list was thinned out, with the lowest values kept by preference.",
  "data": [
    {"biological_target": "T1, TRAF2, Q12933", "T1 chain": "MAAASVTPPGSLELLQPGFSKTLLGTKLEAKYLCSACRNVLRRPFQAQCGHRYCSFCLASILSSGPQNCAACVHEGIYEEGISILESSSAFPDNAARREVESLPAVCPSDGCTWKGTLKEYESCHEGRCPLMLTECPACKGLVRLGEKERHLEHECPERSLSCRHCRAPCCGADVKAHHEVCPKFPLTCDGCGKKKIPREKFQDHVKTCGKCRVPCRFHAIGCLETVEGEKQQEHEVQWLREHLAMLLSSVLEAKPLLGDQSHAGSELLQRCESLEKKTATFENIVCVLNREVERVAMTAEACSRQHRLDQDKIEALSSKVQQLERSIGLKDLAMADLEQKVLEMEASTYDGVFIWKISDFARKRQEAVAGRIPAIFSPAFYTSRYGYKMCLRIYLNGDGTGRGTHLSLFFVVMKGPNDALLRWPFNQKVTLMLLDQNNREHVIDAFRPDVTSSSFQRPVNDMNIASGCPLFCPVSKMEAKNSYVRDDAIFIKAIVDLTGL", "assay": "median log2 fold change of GCK-ALFA target abundance (FLAG IP / Myc IP barcode read proportion) (log2 ratio); each designed protein is fused to an ALFA-tag nanobody in HEK293 cells to bring the named protein to FLAG-tagged glucokinase (GCK); Myc marks an untargeted standard; higher = target protein stabilised (more abundant)", "settings": "target protein: 3xFLAG-MCP-GCK-ALFA reporter; HEK293 landing pad (RPLP)", "procedure,_shortened": "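HEK293 landing-pad cells received a recombined binder library fused to the ALFA nanobody and were induced with 2 μg mL^−1 doxycycline, then transfected with a plasmid encoding a FLAG-tagged target and a Myc-tagged standard. Lysates were collected after 48 h for anti-FLAG and anti-Myc immunoprecipitation, and the circular RNA barcodes were reverse transcribed, amplified and sequenced. Target abundance for each binder is the median log2 ratio of FLAG to Myc barcode read proportions. Barcodes had to reach a proportion of at least 10^−7 in both replicates, each binder needed at least 3 barcodes per replicate, a pseudocount of 10^−6 was applied, and the two replicates were pooled.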", "values": [
      {"binder": "B1", "median log2 fold change": 0.0471},
      {"binder": "B2", "median log2 fold change": -0.0369},
      {"binder": "B3", "median log2 fold change": -0.0149},
      {"binder": "B4", "median log2 fold change": -0.966},
      {"binder": "B5", "median log2 fold change": 0.387},
      {"binder": "B6", "median log2 fold change": -0.073},
      {"binder": "B7", "median log2 fold change": -1.24},
      {"binder": "B8", "median log2 fold change": -0.157},
      {"binder": "B9", "median log2 fold change": 0.242},
      {"binder": "B10", "median log2 fold change": 0.311},
      {"binder": "B11", "median log2 fold change": 0.34},
      {"binder": "B12", "median log2 fold change": -0.0614},
      {"binder": "B13", "median log2 fold change": 0.33},
      {"binder": "B14", "median log2 fold change": 0.47},
      {"binder": "B15", "median log2 fold change": 0.345},
      {"binder": "B16", "median log2 fold change": 0.203},
      {"binder": "B17", "median log2 fold change": -0.0318},
      {"binder": "B18", "median log2 fold change": -1.24},
      {"binder": "B19", "median log2 fold change": 0.0667}
    ]}
  ]
}
